This is a sample that favours compounds with a hit; in the whole collection about 3.6% have one here.
Pf apPOL block: Pf-apPOL DNA polymerase inhibition; Recombinant Pf-apPOL, molecular beacon fluorescence, 1.5 h; inhibition, % at 10 µM; actives 0.25% (n = 210,000); AID 1794808
mHTT-CaM PPI inh: disrupts binding of mutant huntingtin to calmodulin; AlphaScreen His-mHTT/GST-CaM binding, luminescence; P42858; AID 1671202; actives 3.6% (n = 190,000); inhibition, % at 15 µM
A number is an active result; – = inactive; · = no result given. Rule as the data show it: active = inhibition above about 50%; inactive = the rest.

SMILES	Pf apPOL block	mHTT-CaM PPI inh
COc1ccc(N2CC(c3nnc(NC(=O)Cc4cccc(OC)c4)o3)CC2=O)cc1 (stereo not drawn)	–	53.4
N#CC1=C(N)Oc2n[nH]c(-c3ccc4c(c3)OCO4)c2C1c1ccc(Cl)cc1 (stereo not drawn)	–	81.0
O=C(O)COc1ccccc1C1OC2CCCCC2C2=CCCCC21 (stereo not drawn)	–	50
O=S(=O)(NCCSCc1ccc(Cl)c(Cl)c1)c1ccc2c(c1)OCCO2	–	51
O=C(Nc1ccccc1Cl)c1ccccc1	–	–
Cc1ccc(NC(=O)CSc2nnc3c(n2)[nH]c2ccccc23)cc1Cl	–	53.0
COc1ccc2c(c1)C1C=CCC1C(C(=O)O)N2 (stereo not drawn)	–	100
Cc1noc(C2CN(C(=O)c3ccc(F)c(F)c3)CC23CCOCC3)n1 (stereo not drawn)	–	–
C=CCNC(=O)CN(Cc1ccccc1)S(=O)(=O)c1ccc(F)cc1	–	–
COc1ccc(-c2noc(C3CCN(CC(=O)Nc4ccccc4C)CC3)n2)cc1	–	66.0
Cc1cccc(NS(=O)(=O)c2cn(C)c3ncccc23)c1	88	59
Cc1ccc(CCNC(=O)c2ccc(N3C(=O)NC4CC3(C)Oc3ccccc34)cc2)cc1 (stereo not drawn)	–	–
O=C(Nc1nc(-c2ccccc2)cs1)c1ccccc1	–	–
N#CC(=C(O)CCCN1C(=O)c2ccccc2C1=O)c1nc2ccccc2[nH]1	–	–
COc1ccccc1C1CC(c2ccc(C)cc2)Nc2nc(N)nn21 (stereo not drawn)	–	–
CCOc1cc(/C=C2\C(=O)ON=C2C)cc(Br)c1OCc1ccc(C)cc1	–	89
Cc1cc(NCc2ccc([N+](=O)[O-])cc2)ccc1Br	–	58
COc1cccc(CCc2nc(-c3ccc(=O)[nH]c3)no2)c1	–	–
COc1cccc(-c2cn3c(n2)N(C(=O)Cc2cccs2)CCC3)c1	–	82
O=C(Nc1c2c(nn1-c1ccc([N+](=O)[O-])cc1)CSC2)c1ccc(F)cc1	58	–
COc1ccc(N2COc3ccc4c(c3C2)OC(=Cc2ccc(OC)c(OC)c2)C4=O)cc1	–	–
COc1cccc(/C=c2\sc3nnc(-c4ccccc4C)n3c2=O)c1OC	–	–
Cc1cccc(N2CCN(C/C=C/c3ccccc3[N+](=O)[O-])CC2)c1C	–	66
COc1ccc(C2CC(=O)C3=C(C2)Nc2ccccc2NC3c2cc(C)ccc2C)cc1 (stereo not drawn)	–	62.0
O=C1NC(=O)c2cc(N3Cc4ccccc4C3)ccc21	–	78.9
SMILES	Pf apPOL block	mHTT-CaM PPI inh
CC(C)Cn1cc2c3c(cccc31)CN(C(=O)Cc1cccs1)CC2	–	64
COCCNC(=O)Cn1c(CO)cnc1SCC(=O)NCc1ccc(F)cc1	–	–
CCC(=O)N1CCc2sc(C(=O)N3CCN(CC)CC3)cc2C1	–	–
Cn1cnnc1C1CCCCN1C(=O)COc1ccc(F)c(F)c1 (stereo not drawn)	–	–
COCCNC(=O)C1CN(S(=O)(=O)c2ccccc2)CC12CCCCC2 (stereo not drawn)	–	–
CS(=O)(=O)N(CC(=O)Nc1ccc(F)c(Cl)c1)c1ccccc1F	–	–
COc1ccc(C(=O)Oc2ccc3c(c2C)OC(=Cc2ccco2)C3=O)cc1OC	–	–
O=[N+]([O-])c1ccccc1CNC1C2CC3CC(C2)CC1C3 (stereo not drawn)	–	–
CCCC(=O)NC(c1ccccc1)c1cc(Cl)c2cccnc2c1O (stereo not drawn)	–	–
CCOc1ccc(N2CC(c3nnc(NC(=O)COc4ccccc4C)o3)CC2=O)cc1 (stereo not drawn)	–	–
CCCC(=O)NC(c1ccc(OC)cc1)c1ccc2cccnc2c1O (stereo not drawn)	–	100.0
COc1ccc(-c2cc(C(=O)N3CCCC3c3ccc(OC)cc3)on2)cc1 (stereo not drawn)	–	–
O=[N+]([O-])c1ccc(-c2csc(N3CCCC3)n2)cc1	–	–
Cc1ccc(NC(=O)Cc2nc(-c3ccccn3)n[nH]2)cc1	–	69
COc1cc(/C=C2/N=C(c3cccc(I)c3)OC2=O)cc(OC)c1OC	–	–
COc1ccc(NC(=O)CN(c2ccc(Cl)cc2)S(C)(=O)=O)cc1Cl	–	–
Cn1cc2c3c(cccc31)CN(C(=O)C1CCCC1)CC2	–	–
O=C1OC(c2ccccc2F)=N/C1=C\C(Br)=C\c1ccccc1	–	–
COc1cc(NC(=O)N2CCc3cn(C)c4cccc(c34)C2)cc(OC)c1	–	–
COc1cc(NC(=O)CSc2nc3nc(C)c(Cc4ccccc4C)c(C)n3n2)cc(OC)c1	–	–
COc1cccc(CC(=O)N2CCc3c(nc[nH]c3=O)C2)c1	–	–
Cc1ccc(S(=O)(=O)Nc2cccc3ccc(C)nc23)cc1	–	–
O=C(c1ccc(C(F)(F)F)cc1)N1CCC(=O)N([C@H](COCc2ccc(Cl)cc2)Cc2ccccc2)CC1	–	99.6
O=[N+]([O-])c1ccccc1S(=O)(=O)Nc1ccc(Nc2ccccc2)cc1	–	90
CN1CCN(c2ccc(-c3cccc(NC(=O)c4cccs4)c3)nn2)CC1	–	–
SMILES	Pf apPOL block	mHTT-CaM PPI inh
O=C(c1ccccn1)N1CCC(n2nc(-c3ccsc3)ccc2=O)CC1	–	–
CCOC(=O)c1cc2cc(OC)ccc2oc1=O	–	–
CS(=O)(=O)N(CC(=O)Nc1ccccc1)c1cc(C(F)(F)F)ccc1Cl	–	–
COc1ccc2[nH]c3sc(C)nc3c2c1	–	–
O=C(c1cnn2c(C(F)(F)F)cc(-c3ccc(Br)cc3)nc12)N1CCCCC1	–	–
O=C(Nc1ccc(Cl)cc1)/C(=C\c1ccc2c(c1)OCO2)NC(=O)c1ccccc1Cl	–	–
CC(C)c1ccc(C=Nc2ccc(C(=O)O)cc2)cc1	–	·
CCOc1ccccc1NC(=O)c1ccc(F)c(S(=O)(=O)N(CC)c2cccc(C)c2)c1	–	–
O=C(NCc1cccnc1)C1c2ccccc2C(=O)N1Cc1ccccc1Cl (stereo not drawn)	–	–
COc1ccc(/C=C/c2ccc3c(Cl)ccc(O)c3n2)cc1	–	79
COc1ccc(N2CCN(/C(=N/O)c3nonc3N)CC2)c([N+](=O)[O-])c1	–	–
COc1ccccc1CN1COc2ccc3c(c2C1)OC(=Cc1ccco1)C3=O	–	–
Cc1ccccc1N=C1Nc2ccc(Cl)cc2N[C@]12C[C@H]1CCCC(=O)N3CC[C@@H](C2)[C@@H]13	–	–
Cc1nnsc1C(=O)N1CCC(CNC(=O)NC(c2ccccc2)c2ccccc2)CC1	–	–
Cc1cccc(C(=O)N2CCc3c(c(C(=O)NCc4ccc(Cl)cc4)nn3C)C2)c1	–	91.2
Cc1cc(S(=O)(=O)c2ccc(Cl)c(Cl)c2)cc(C)c1F	–	·
O=S(=O)(Nc1nccs1)c1ccc(N=Cc2cc(Cl)cc(Cl)c2O)cc1	–	–
COc1cc(CN2COc3ccc4c(c3C2)OC(=Cc2ccccc2)C4=O)cc(OC)c1OC	–	–
COc1ccc(-c2nnc(NC(=O)CCCS(=O)(=O)Cc3ccccc3)o2)c(OC)c1	–	–
